A selection: hits, their analogues and other compounds. The true share with any hit is near 3.9%.
TWEAK Fn14 block: inhibitors of TWEAK-Fn14 signaling, primary screen, luciferase reporter cells, uHTS | inhibition, % at 10 µM | AID 1159606, 2016 | 360,000 compounds, 2% hits | TWEAK-stimulated Fn14 reporter cells, luciferase luminescence, 8 h; in the data active = inhibition above about 50%
HSP90 inh: HSP90 inhibitors, primary screen, cell lysate, luminescence; Heat shock protein HSP 90 (rabbit reticulocyte lysate; luciferase refolding); Rabbit reticulocyte lysate, luciferase refolding luminescence, 3 h; inhibition, % at 5.6 µM; 290,000 compounds, 0.91% hits; AID 1789, 2009;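 active = inhibition above the screen-wide mean plus 3 SD, computed separately per campaign, cut at about 16% in these data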;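 note: 0% = DMSO wells and 100% = 60 µM geldanamycin wells; inhibitors lower the luminescence because luciferase stays unfolded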
TRAIL sens C8: viability loss with TRAIL in NB7+C8 cells, primary screen, TRAIL sensitizer project, cell-based, ATPlite luminescence; AID 624354, 2012; 360,000 compounds, 1% hits; inhibition (viability loss, TRAIL sensitization), % at 10 µM;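 active = compounds causing at least 50% loss of cell viability in the single-dose screen, relative to plate controls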
HIF-2a inh: HIF-2a reporter inhibitors, primary screen, luminescence, 786-0 RCC cells. inhibition, % at 18.8 µM. 786-0 RCC cells HIF-2a reporter, luciferase luminescence, overnight. 360,000 compounds, 0.72% hits. AID 624352, 2012;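 active = inhibition of the luminescence signal of 40% or more relative to plate controls, in a single-dose primary screen at 18.75 µM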
aSyn 5UTR inh: MLPCN primary screen, SNCA 5' untranslated region; alpha-synuclein 5'UTR reporter, inhibitor activity; inhibition, % (tested at 7.5 µM); 300,000 compounds, 0.82% hits; AID 1813, 2009; in the data active = inhibition above about 60%;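 note: H4 neuroglioblastoma cells stably carrying SNCA 5'UTR luciferase fusion; 0% = DMSO wells and 100% = positive control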
TROY NFkB inh: inhibitors of TROY-driven NF-kB signaling, primary screen, Q293 LMP1-TROYcd cells, NF-kB luciferase, uHTS; inhibition, % at 10 µM; 360,000 compounds, 0.98% hits; AID 1347056, 2019; Q293 LMP1-TROYcd NF-kB luciferase reporter, 4 h;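 active = compounds whose plate-normalised and pattern-corrected inhibition of the luciferase reporter signal at the single screening dose is 50% or more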
* hit, by the source's call.

Cc1ccc(C(=O)NC(=S)Nc2cccnc2Cl)cc1 was read as TWEAK Fn14 block 73.0*, HSP90 inh 2.8, TRAIL sens C8 23.6, HIF-2a inh -156.2, aSyn 5UTR inh -138.2 and TROY NFkB inh 43.8.
Screening CCOc1ccc(NC(=O)CN2C(=O)NC(C)(c3ccc4c(c3)OCCCO4)C2=O)cc1OCC (configuration not stated) returned TWEAK Fn14 block 1.4, TRAIL sens C8 -8.4, HIF-2a inh 2.1 and TROY NFkB inh 1.1.
For O=C(Nc1ccc2c(c1)OCCO2)c1ccco1 the results were TWEAK Fn14 block 61.1*, HSP90 inh 13.8, TRAIL sens C8 34.9, HIF-2a inh -91.3, aSyn 5UTR inh -68.0 and TROY NFkB inh 37.6.
For CN1CCN(Cc2cn(C)nc2-c2ccccc2F)CC1c1ccccc1 (configuration not stated) the results were TWEAK Fn14 block 8.9, HSP90 inh -6.3, TRAIL sens C8 10.5, HIF-2a inh 1.6, aSyn 5UTR inh 18.3 and TROY NFkB inh -8.8.
Screening CCOc1ccc(N(CC(=O)Nc2ccccc2OCC)S(=O)(=O)c2c(C)noc2C)cc1 returned TWEAK Fn14 block -4.9, HSP90 inh 8.7, TRAIL sens C8 28.8, HIF-2a inh 18.3, aSyn 5UTR inh 95.0* and TROY NFkB inh 20.3.
`COc1ccc2cc3c(N)nn(C(=O)C4CCC(C(C)(C)C)CC4)c3nc2c1` (configuration not stated) gave TWEAK Fn14 block 89.9*, HSP90 inh -4.6, TRAIL sens C8 19.6, HIF-2a inh 23.4, aSyn 5UTR inh 42.4 and TROY NFkB inh 55.4*.
For O=C(O)Cn1cc(/C=c2/sc3nc4ccccc4n3c2=O)c2ccccc21 the results were TWEAK Fn14 block -23.8, HSP90 inh 2.3, TRAIL sens C8 -0.3, HIF-2a inh -278.6, aSyn 5UTR inh -162.3 and TROY NFkB inh 35.3.
Screening CCc1nnc(NC(=O)CSc2nc3c(cc2C#N)CCC3)s1 returned TWEAK Fn14 block 28.8, HSP90 inh -4.6, TRAIL sens C8 64.0*, HIF-2a inh -129.4, aSyn 5UTR inh -159.4 and TROY NFkB inh -60.4.
Screening Cc1ccc(OCCCNCCO)c(Br)c1 returned TWEAK Fn14 block 52.8*, HSP90 inh 0.5, TRAIL sens C8 36.6, HIF-2a inh -37.1, aSyn 5UTR inh 9.4 and TROY NFkB inh 19.5.
Screening CN1CC[C@]23c4ccccc4N[C@H]1[C@]21CCN(C)[C@H]3Nc2ccccc21 returned TWEAK Fn14 block 6.4, TRAIL sens C8 2.9, HIF-2a inh -16.5 and TROY NFkB inh 7.8.
Screening O=C(/C=C/c1ccccc1)Nc1nc(-c2ccncc2)cs1 returned TWEAK Fn14 block 30.3, HSP90 inh 1.6, TRAIL sens C8 40.8, HIF-2a inh -94.8, aSyn 5UTR inh -5.4 and TROY NFkB inh 52.7*.
For CCN(CC(=O)NCc1cccs1)C(=O)c1ccc(-c2ccc(F)cc2)o1 the results were TWEAK Fn14 block 79.9*, TRAIL sens C8 15.1, HIF-2a inh -5.4 and TROY NFkB inh 11.6.
`CCOC(=O)c1cc(-c2ccccc2)sc1NC(=O)COC(=O)c1cccc(S(N)(=O)=O)c1` gave TWEAK Fn14 block -21.4, HSP90 inh 3.6, TRAIL sens C8 4.5, HIF-2a inh -1.5, aSyn 5UTR inh 71.6* and TROY NFkB inh 0.6.
Screening CCOc1ccc(-c2ccc(SCC(=O)Nc3nnc(C)s3)nn2)cc1 returned TWEAK Fn14 block -14.7, HSP90 inh -4.2, TRAIL sens C8 62.4*, HIF-2a inh -218.2, aSyn 5UTR inh -40.7 and TROY NFkB inh -39.3.
Screening COc1ccc(/C=N/NC(=O)c2nc(-c3ccccc3)n(-c3ccccc3)n2)c(O)c1 returned TWEAK Fn14 block 9.8, HSP90 inh -7.5, TRAIL sens C8 14.1, HIF-2a inh 0.6, aSyn 5UTR inh 87.1* and TROY NFkB inh 10.8.
CC(=O)c1cccc(NC(=O)c2ccc(-c3c(C)noc3C)c3ccoc23)c1 was read as TWEAK Fn14 block 49.3, TRAIL sens C8 18.4, HIF-2a inh -431.2 and TROY NFkB inh -26.8.
N#Cc1cc(-c2ccccc2)[nH]c1-c1nccc2ccccc12 was read as TWEAK Fn14 block 56.4*, HSP90 inh 3.0, TRAIL sens C8 15.9, HIF-2a inh -25.9, aSyn 5UTR inh -6.0 and TROY NFkB inh 25.2.
For S=C(NCc1ccco1)N1CCN(Cc2ccco2)CC1 the results were TWEAK Fn14 block -9.4, HSP90 inh -3.1, TRAIL sens C8 -10.7, HIF-2a inh 6.0, aSyn 5UTR inh 24.9 and TROY NFkB inh -15.5.
For CC(C)=CCOc1ccc2c(C)c(CCC(=O)N3C[C@H]4C[C@@H](C3)c3cccc(=O)n3C4)c(=O)oc2c1C the results were TWEAK Fn14 block -13.8, TRAIL sens C8 -0.8, HIF-2a inh -77.0 and TROY NFkB inh -30.4.
O=C(OCc1nnc(-c2ccc(Cl)cc2)o1)C12CC3CC(CC(O)(C3)C1)C2 was read as TWEAK Fn14 block 48.1, HSP90 inh 12.7, TRAIL sens C8 5.7, HIF-2a inh -174.1, aSyn 5UTR inh -204.6 and TROY NFkB inh 67.1*.
C=C1CCC[C@]2(C)C[C@H]3OC(=O)C(CN4CCCCC4CO)[C@H]3CC12 (some centres not stated) was read as TWEAK Fn14 block 50.9*, HSP90 inh 7.4, TRAIL sens C8 4.9, HIF-2a inh -1.6, aSyn 5UTR inh -12.4 and TROY NFkB inh 25.1.
`N/C(=N\S(=O)(=O)c1cc(C(F)(F)F)cc(C(F)(F)F)c1)c1ccc(Cl)cc1` gave TWEAK Fn14 block 17.4, HSP90 inh -3.6, TRAIL sens C8 5.9, HIF-2a inh 13.2 and TROY NFkB inh 59.5*.
`Cc1ccc(O)c(C2=Nc3ccccc3N=C(c3cccs3)C2)c1` gave TWEAK Fn14 block 14.7, HSP90 inh 0.2, TRAIL sens C8 -7.8, HIF-2a inh 10.2, aSyn 5UTR inh 23.7 and TROY NFkB inh -15.6.
Screening CCCN(C(=O)CSc1n[nH]c(-c2ccc(OC)cc2)n1)c1c(N)n(Cc2ccccc2)c(=O)[nH]c1=O returned TWEAK Fn14 block 6.1, TRAIL sens C8 21.5, HIF-2a inh 6.0, aSyn 5UTR inh 10.1 and TROY NFkB inh -10.0.
Screening COc1cc2c(cc1OC)C(C)N(C(=O)c1c(C)noc1C)CC2 (configuration not stated) returned TWEAK Fn14 block -2.6, HSP90 inh -1.8, TRAIL sens C8 18.8, HIF-2a inh 9.5, aSyn 5UTR inh -24.8 and TROY NFkB inh -0.4.
`O=[N+]([O-])c1ccc(Nc2nc(N/N=C/c3cccc(F)c3)nc(N3CCCC3)n2)cc1` gave TWEAK Fn14 block 35.3, HSP90 inh -0.4, TRAIL sens C8 18.6, HIF-2a inh 14.2, aSyn 5UTR inh -27.6 and TROY NFkB inh -12.2.
